From the supplement of paper PMC12045047
Where a name gives a salt, the structure may show the parent alone. Values without a mark were called inactive.

Test system: primary human airway basal cells (HBEC, luciferase-transduced)
Assay: proliferation (luciferase bioluminescence) Z score relative to plate mean; higher = more proliferation / more cells, active = 1.96 or more
Conditions: donor: 1; 0.5 µM; library: ENZO Libraries; 4 days
Experimental: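 Primary human bronchial epithelial (airway basal) cells from two donors, lentivirally transduced with pHIV-Luc-ZsGreen, were seeded at 2000 cells/well in 384-well plates in FAD medium with ENZO or Prestwick library compounds and cultured for 4 days. Luciferin was then added and bioluminescence was read as a measure of cell number. Relative light units were converted to Z scores against the plate, and the mean of triplicate wells is reported.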

Going from `NC(=O)c1cccc(-c2cccc(OC(=O)NC3CCCCC3)c2)c1` to `C[C@H](NC(=O)[C@@H]1CCCN1C(=O)[C@@H]1CCCN1C(=O)[C@@H](O)[C@H](N)Cc1ccccc1)C(N)=O` [Apstatin], the proliferation falls from 0.0752 to -0.513.

Compared with `C[C@]1(Cn2ccnn2)[C@H](C(=O)O)N2C(=O)C[C@H]2S1(=O)=O` [Tazobactam], `C[C@H](CS)C(=O)N1CCC[C@H]1C(=O)O` [Captopril] is lower in proliferation: 0.216 for the first, -0.424 for the second.

Compared with `CC[C@H](C)[C@H](N)C(=O)N1CCSC1` [P32/98 hemifumarate salt], `CCCC(CCC)C(=O)O` [Valproic acid] is higher in proliferation: -0.342 for the first, -0.00583 for the second.

First: CC(C)C[C@H](NC(=O)N[C@H](C(=O)N[C@@H](CCC(N)=O)C(=O)N[C@@H](C)C=O)[C@@H]1CCNC(=N)N1)C(=O)O [Elastatinal]
Second: CC(C)C[C@H](NC(=O)[C@H]1O[C@@H]1C(=O)O)C(=O)NCCCCN=C(N)N
The proliferation of the first is lower: -0.455 for the first, -0.0103 for the second.

Compared with `O=C(O)c1cc(N(Cc2ccccc2O)Cc2cc(O)ccc2O)ccc1O` [Lavendustin A], `Cc1ccc(NC(=O)c2cccc(N(C)C)c2)cc1NC(=O)c1ccc(O)cc1` is higher in proliferation: -0.351 for the first, 0.389 for the second.

First: CC(C(=O)Nc1cccc(/N=C/c2c(O)ccc3ccccc23)c1)c1ccccc1 (stereo not given) [Salermide]
Second: CCC(C)[C@H](NS(=O)(=O)c1cccc2ccccc12)C(=O)N[C@H](C=O)Cc1c[nH]c2ccccc12 (stereo not given in full)
The proliferation of the first is lower: -0.719 for the first, -0.192 for the second.

Compared with `O=C(CCCCCCC(=O)NO)NO` [Suberoyl bis-hydroxamic acid], `CCCCCCCCCCCCC/C=C/[C@@H](O)[C@@H](N)CO` [D-erythro-Sphingosine] is lower in proliferation: 0.147 for the first, -0.0291 for the second.

First: O=C(NCCCCN1CCOCC1)c1cc2ccccc2o1
Second: NCCCC[C@H](N[C@@H](CCc1ccccc1)C(=O)O)C(=O)N1CCC[C@H]1C(=O)O [Lisinopril]
The proliferation of the first is higher: -0.215 for the first, -0.405 for the second.

First: C[S+]([O-])c1ccc(-c2nc(-c3ccc(F)cc3)c(-c3ccncc3)[nH]2)cc1 (stereo not given)
Second: Cc1ccc(C(=O)c2cc(/C=C/C(=O)NO)n(C)c2)cc1
The proliferation of the first is higher: 0.838 for the first, -0.0732 for the second.

Work on `Cn1cnc2nc(NCCO)nc(NCc3ccccc3)c21` [Iso-olomoucine] yielded a proliferation of 0.048.

`CN(C)CCCn1cc(C2=C(c3c[nH]c4ccccc34)C(=O)NC2=O)c2ccccc21` was tested, and the proliferation was 2.64 (active).

Same assay, conditions: donor: 1; 5 µM; library: ENZO Libraries; 4 days

Going from `NC(=O)c1cccc(-c2cccc(OC(=O)NC3CCCCC3)c2)c1` to `C[C@H](NC(=O)[C@@H]1CCCN1C(=O)[C@@H]1CCCN1C(=O)[C@@H](O)[C@H](N)Cc1ccccc1)C(N)=O` [Apstatin], the proliferation falls from 0.55 to -0.193.

Going from `C[C@]1(Cn2ccnn2)[C@H](C(=O)O)N2C(=O)C[C@H]2S1(=O)=O` [Tazobactam] to `C[C@H](CS)C(=O)N1CCC[C@H]1C(=O)O` [Captopril], the proliferation falls from 0.201 to -0.0768.

Going from `CC[C@H](C)[C@H](N)C(=O)N1CCSC1` [P32/98 hemifumarate salt] to `CCCC(CCC)C(=O)O` [Valproic acid], the proliferation rises from -0.616 to -0.171.

First: CC(C)C[C@H](NC(=O)N[C@H](C(=O)N[C@@H](CCC(N)=O)C(=O)N[C@@H](C)C=O)[C@@H]1CCNC(=N)N1)C(=O)O [Elastatinal]
Second: CC(C)C[C@H](NC(=O)[C@H]1O[C@@H]1C(=O)O)C(=O)NCCCCN=C(N)N
The proliferation of the first is lower: -0.0211 for the first, -0.0032 for the second.

Going from `O=C(O)c1cc(N(Cc2ccccc2O)Cc2cc(O)ccc2O)ccc1O` [Lavendustin A] to `Cc1ccc(NC(=O)c2cccc(N(C)C)c2)cc1NC(=O)c1ccc(O)cc1`, the proliferation rises from -0.457 to 0.18.

Compared with `CC(C(=O)Nc1cccc(/N=C/c2c(O)ccc3ccccc23)c1)c1ccccc1` (stereo not given) [Salermide], `CCC(C)[C@H](NS(=O)(=O)c1cccc2ccccc12)C(=O)N[C@H](C=O)Cc1c[nH]c2ccccc12` (stereo not given in full) is higher in proliferation: -0.645 for the first, -0.56 for the second.

Compared with `O=C(CCCCCCC(=O)NO)NO` [Suberoyl bis-hydroxamic acid], `CCCCCCCCCCCCC/C=C/[C@@H](O)[C@@H](N)CO` [D-erythro-Sphingosine] is higher in proliferation: -0.101 for the first, 0.187 for the second.

Compared with `O=C(NCCCCN1CCOCC1)c1cc2ccccc2o1`, `NCCCC[C@H](N[C@@H](CCc1ccccc1)C(=O)O)C(=O)N1CCC[C@H]1C(=O)O` [Lisinopril] is higher in proliferation: -0.00355 for the first, 0.0284 for the second.

First: CN(C)CCCn1cc(C2=C(c3c[nH]c4ccccc34)C(=O)NC2=O)c2ccccc21
Second: Cn1cnc2nc(NCCO)nc(NCc3ccccc3)c21 [Iso-olomoucine]
The proliferation of the first is lower: -0.932 for the first, 0.096 for the second.

Compared with `C[S+]([O-])c1ccc(-c2nc(-c3ccc(F)cc3)c(-c3ccncc3)[nH]2)cc1` (stereo not given), `Cc1ccc(C(=O)c2cc(/C=C/C(=O)NO)n(C)c2)cc1` is lower in proliferation: 0.0347 for the first, -0.0538 for the second.
